Several values for one entry are separate records, joined by “and”; a condition that tells them apart may be missing. Equal entries are not always repeated. Out of some 200,000 compounds screened, about 4,500 (2.2%) were called active. Not shown: some 12% with an inconclusive outcome. The call rests on the fitted dose curve; in most records, active means well fitted inhibition curve with a large enough effect; inconclusive means small, poorly fitted or top-dose-only effect, or effect the other way; inactive means flat fitted curve, though single readings scatter. What follows is part of a selection rich in actives, with near analogues and random picks from the rest. Some structures have more than one record in an assay (separate samples or runs), and their calls can disagree.
Biological target: Cruzipain (Trypanosoma cruzi) (UniProt P25779)
Assay: qHTS Assay for Promiscuous and Specific Inhibitors of Cruzain (without detergent); further: nearly all actives have a fitted effect of over 40% in size
Conditions: purified cruzain, Z-FR-AMC fluorescence, no detergent
Procedure: Cruzain is a cysteine protease from the tropical parasite Trypanosoma cruzi. Dual qHTS experiment was performed against the NCGC compound collection in order to 1) identify novel inhibitors of the enzyme and 2) profile the compound collection for promiscuous inhibitors operating via colloidal aggregation (by performing detergent-free and detergent-containing comparison screens). Cruzain was assayed by the use of fluorogenic coumarin-based substrate Z-FR-AMC: proteolytic cleavage releases AMC, whose fluorescence is measured at 360 nm excitation and 450 nm emission. Purified cruzain was supplied by the labs of Prof. James McKerrow and Brian Shoichet, UC San Francisco.
This assay had 0.00005% Triton X-100 concentration. See also releated assay "qHTS Assay for Promiscuous and Specific Inhibitors of Cruzain (with detergent)" with 0.01% Triton X-100.
See following references for additional details:
Assay Provider: Shoichet, Brian; University of California, San Fancisco
Screening Center PI: Austin, C.P.
Screening Center: NIH Chemical Genomics Center [NCGC]
Buffer: 100 mM Sodium Acetate, pH 5.5, 5 mM DTT, Triton X-100 concentration: 0.01%.
Buffer in columns 3 and 4 as negative control (no enzyme).
Substrate solution: 2 uM final concentration of Z-FR-AMC (catalog number I-1160, Bachem) dispensed throughout the plate.
Enzyme: 1.5 nM Cruzain final concentration in columns 1, 2, 5-48. Column 1 is neutral (100% activity). Column 2 contained titration of covalent inhibitor K11777, starting concentration 1 mM, then 1:2 dilution in duplicate).
Three uL of enzyme or buffer were dispensed to 1536-well Greiner black solid bottom plates. Compounds and controls (23 nL) were transferred via Kalypsys PinTool. The plates were incubated for 15 min at room temperature, and then 1 uL of substrate solution was added to start the reaction. The plates were immediately transferred to and read 4 times every 30 seconds for 2 min on ViewLux High-throughput CCD imager (Perkin-Elmer) using 360 nm excitation and 450 nm emission fluorescence protocol. The fluorescence intensity difference between the third and the first time points (time lapse of 60 seconds) was used to compute reaction progress.
Potency means the concentration at half of the fitted maximal effect.

Chain of Cruzipain (Trypanosoma cruzi) (P25779 123-467 limits assumed): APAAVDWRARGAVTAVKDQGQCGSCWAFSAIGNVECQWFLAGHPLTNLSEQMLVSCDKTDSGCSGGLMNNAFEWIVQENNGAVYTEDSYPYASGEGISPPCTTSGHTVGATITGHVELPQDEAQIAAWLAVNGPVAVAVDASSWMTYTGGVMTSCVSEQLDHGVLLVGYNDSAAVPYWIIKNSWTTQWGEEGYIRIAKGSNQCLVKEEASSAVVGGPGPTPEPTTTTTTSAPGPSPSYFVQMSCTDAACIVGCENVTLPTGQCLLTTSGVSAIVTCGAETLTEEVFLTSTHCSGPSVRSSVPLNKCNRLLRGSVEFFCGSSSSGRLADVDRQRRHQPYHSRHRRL

SMILES	max response, negative = inhibition	Potency
Cc1ccc(-c2cc(C(=O)Oc3ccccc3Cl)no2)cc1C	0.973% (inactive)	
Cc1ccc2c(=O)cc(C(=O)Nc3sc4c(c3C(=O)NCc3cccnc3)CCCC4)oc2c1	-7.89% (inactive)	
CC(=O)Nc1c(C)nn(-c2ccccc2)c1N1CCC(C(=O)Nc2cc(Cl)ccc2C)CC1	-5.38% (inactive)	
COc1c(Cl)cc(Cl)cc1C(=O)Nc1cccc2cccnc12	-4.23% (inactive)	
COc1ccc(CCNC(=O)c2cnc3sc(N4CCCCCC4)nn3c2=O)cc1OC	2.6% (inactive)	
Cc1c(C)n(Cc2ccc(Cl)cc2)c2ccc(C(=O)N3CCN(c4ccccc4F)CC3)cc12		12.6 µM (active)
CN1C(=O)c2ccccc2Sc2ccc(NC(=O)Cc3ccc(Cl)cc3)cc21	14.1% (inactive)	
Cc1cc(C(=O)CSc2nc(N)cc(=O)[nH]2)c(C)n1CCc1ccc(Cl)cc1		12.6 µM (active)
CC(C)CC(=O)Nc1cc(C(F)(F)F)ccc1N1CCOCC1	-0.397% (inactive)	
Cc1ccc(C)c(OCC(=O)Nc2sc3c(c2C#N)CCCC3)c1C	-0.311% (inactive)	
COc1ccc(C2CC(=O)n3c(nc4ccccc43)S2)cc1OC (stereo not given)	0.892% (inactive)	
COCCNC(=O)c1ccc2c(c1)N(Cc1cccc(Cl)c1)C(=O)c1ccccc1S2(=O)=O	9.95% (inactive)	
O=C(/C=C/c1ccccc1)c1ccccc1O	9.27% (inactive) and -2.28% (inactive)	
Cc1cccc(-n2ccnc2SCC(=O)Nc2cc(C(F)(F)F)ccc2Cl)c1	-5.01% (inactive)	
COC(=O)C(C)Oc1ccc2c(-c3cccc([N+](=O)[O-])c3)cc(=O)oc2c1 (stereo not given)	0.187% (inactive)	
CCCn1c(=O)c2c(C(F)(F)F)cc(-c3cccs3)nc2n(CCC)c1=O		6.31 µM (active)
COC(=O)c1ccc(C2NC(=O)NC(C)=C2C(=O)N(C)C)cc1 (stereo not given)	-7.98% (inactive)	
COc1cccc(NC(=O)CSc2cc(=O)n(C)c3ccc(Cl)cc23)c1	-14.5% (inactive)	
Cc1ccc(NC(=O)CSc2nc3ccccc3c3nc(CCn4cncc4C)nn23)cc1F	6.2% (inactive)	
O=C(Nc1ccc(N2C(=O)c3cccc4cccc(c34)C2=O)cc1)c1ccc(N2CCCCC2)c([N+](=O)[O-])c1		7.94 µM (active)
Cc1c(Br)c([N+](=O)[O-])nn1CC(=O)Nc1sc2c(c1C(=O)OC(C)C)CCC(C)C2 (stereo not given)		15.8 µM (active)
Cc1ccc(NC(=O)CSc2nc3c([nH]c4ccccc43)c(=O)n2-c2ccccc2)c(C)c1	12.6% (inactive)	
NC(=O)c1c(NC(=O)CSc2nnc(-c3ccco3)n2N)sc2c1CCCC2	-17% (inactive)	
O=C(NC1=NCCS1)[C@H](Cc1ccccc1)N1C(=O)c2ccccc2C1=O	-18.4% (inactive)	
O=C(NCCc1ccccc1)/C(=C\c1ccc([N+](=O)[O-])cc1)NC(=O)c1ccccc1	-28.6% (inactive)	
Cc1csc(NC(=S)Nc2cccc(Cl)c2)n1	-0.724% (inactive)	
CCCOC(=O)c1c(NC(=O)c2cnn3c2NC(c2ccccc2)CC3C(F)(F)F)sc2c1CCCC2 (stereo not given)		5.01 µM (active)

SMILES	max response, negative = inhibition	Potency
Cc1ccc(NS(=O)(=O)c2ccc3c(c2)CC(=O)N3)cc1Cl		15.8 µM (active)
COc1ccc(NC(=O)CCNS(=O)(=O)c2ccc3c(c2)CCCC(=O)N3)cc1Cl	-2.51% (inactive)	
Cc1nnc(SCC(=O)N/N=C/c2cn(-c3ccccc3)nc2-c2ccc(F)cc2)n1-c1ccccc1	-3.1% (inactive)	
CC(C)NC(=O)C(=O)NCCN1CCN(S(=O)(=O)c2ccc(Cl)cc2)CC1	-2.28% (inactive)	
CCOc1ccc(NC(=O)CSc2ncnc3c2sc2ccccc23)cc1	-8.47% (inactive)	25.1 µM (active)
CN1CCN(C2(CNC(=O)COc3ccc(C(C)(C)C)cc3)CCCCC2)CC1	-0.272% (inactive)	
Cc1cccc(NC(=O)COc2ccccc2C)n1	10.4% (inactive)	
COc1ccc(C2=NN(C(=O)c3cccnc3)C(c3ccccc3)C2)cc1 (stereo not given)	7.92% (inactive)	
O=C(CN1CCc2ccccc21)NC(c1ccccc1)c1ccccc1		25.1 µM (active)
Cn1c(=O)c2c(SCC(=O)N3CCc4ccccc43)nc(-c3ccc(Cl)cc3)nc2n(C)c1=O	16.5% (inactive)	
CCOc1ccc(NC(=O)c2ncoc2-c2ccco2)cc1	-16.9% (inactive)	
COc1ccc(CCNc2nc(-c3ccc(Cl)cc3)cc(C(F)(F)F)n2)cc1OC	-3.01% (inactive)	
COc1ccc(-c2onc(C)c2C)cc1S(=O)(=O)NCC1CCN(Cc2cccc(F)c2)CC1	0.417% (inactive)	
O=C(N/N=C/c1cc([N+](=O)[O-])ccc1O)/C(=C\c1cccs1)NC(=O)c1ccccc1		20 µM (active)
O=C(c1cc2sccc2n1Cc1ccc(F)cc1)N1CCc2ccccc21		25.1 µM (active)
Cc1ccc(C)c(NC(=O)Cn2ccn(-c3ccc(F)cc3)c(=O)c2=O)c1	-16.8% (inactive)	
CCc1cccc(NC(=O)CN(c2ccc(C)c(C)c2)S(=O)(=O)c2ccsc2C(=O)OC)c1	-9.83% (inactive)	
COc1ccccc1NC(=O)CSC1=Nc2ccccc2C2=NC(CC(=O)NCc3cccs3)C(=O)N12 (stereo not given)	-5.88% (inactive)	
COc1ccc(NC(=O)c2ccc3oc(=O)c(S(=O)(=O)c4ccc(F)cc4)cc3c2)c(OC)c1	-3.78% (inactive)	
Cc1ccccc1-c1nc2cc(NC(=O)c3cccc(OCCC(C)C)c3)ccc2o1	-8.64% (inactive)	
COc1ccc(CNC(=O)c2cc3c(s2)-c2ccccc2OC3)cc1	16.2% (inactive)	
CC(Sc1oc(-c2ccco2)nc1S(=O)(=O)c1ccc(Br)cc1)c1ccccc1 (stereo not given)	-8.99% (inactive)	
CCOc1ccc(Nc2oc(/C=C/c3ccc(F)cc3)nc2C#N)cc1	-13.4% (inactive)	
Cc1nnc(SCC(=O)N2c3ccccc3C(C)(c3ccc(Cl)cc3)CC2(C)C)s1 (stereo not given)	-0.125% (inactive)	
CC(C)Nc1nc(N(c2ccccc2)c2ccccc2)nc(-n2ccnc2)n1	11.1% (inactive)	
Cc1ccc(-c2nc3ccccn3c2Nc2c(C)cccc2C)o1	0.509% (inactive)	
Cc1ccc(NC(=O)COc2ccc(-n3ccnc3)cc2)cc1Cl	3.27% (inactive)	
